From PubChem BioAssay
Activity calls are given as the source filed them.

Assays:
[1] = small molecules captured by biotinylated probe aFSTL3 – biochemical, small-molecule microarray, fluorescence 635/667, stem cell growth factor project, primary screen (AID 1064); settings: higher = more signal;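 note: measures binding of the biotinylated anti-FSTL3 antibody to printed compounds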
[2] = binders from COS7 lysate, DM2A8 probe, primary screen, torsin A project, cell lysate, small-molecule microarray, fluorescence 635/667 (AID 1065); settings: higher = more signal, COS7 lysate expressing mutant human TOR1A
[3] = small molecules captured by biotinylated probe aFGF2 – biochemical, small-molecule microarray, fluorescence 635/667, stem cell growth factor project, primary screen (AID 1067); settings: higher = more signal;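 note: measures binding of biotinylated aFGF2 protein to printed compounds on slides; z-score merges feature fluorescence and signal-to-noise across triplicate slides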
[4] = small molecules captured by biotinylated probe aFGF10 – biochemical, small-molecule microarray, fluorescence 635/667, stem cell growth factor project, primary screen (AID 1071); settings: higher = more signal;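 note: score merges 667 nm spot intensity and signal to noise from triplicate slides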
[5] = target: Neurogenic locus notch homolog protein 2 (Homo sapiens) (UniProt Q04721); assay: small molecules binding Notch2 protein – biochemical, small-molecule microarray, 635 nm fluorescence, stem cell growth factors, primary screen (AID 1073); settings: higher = more signal
Neurogenic locus notch homolog protein 2 (Homo sapiens), sequence (Q04721 whole entry, looked up, canonical isoform): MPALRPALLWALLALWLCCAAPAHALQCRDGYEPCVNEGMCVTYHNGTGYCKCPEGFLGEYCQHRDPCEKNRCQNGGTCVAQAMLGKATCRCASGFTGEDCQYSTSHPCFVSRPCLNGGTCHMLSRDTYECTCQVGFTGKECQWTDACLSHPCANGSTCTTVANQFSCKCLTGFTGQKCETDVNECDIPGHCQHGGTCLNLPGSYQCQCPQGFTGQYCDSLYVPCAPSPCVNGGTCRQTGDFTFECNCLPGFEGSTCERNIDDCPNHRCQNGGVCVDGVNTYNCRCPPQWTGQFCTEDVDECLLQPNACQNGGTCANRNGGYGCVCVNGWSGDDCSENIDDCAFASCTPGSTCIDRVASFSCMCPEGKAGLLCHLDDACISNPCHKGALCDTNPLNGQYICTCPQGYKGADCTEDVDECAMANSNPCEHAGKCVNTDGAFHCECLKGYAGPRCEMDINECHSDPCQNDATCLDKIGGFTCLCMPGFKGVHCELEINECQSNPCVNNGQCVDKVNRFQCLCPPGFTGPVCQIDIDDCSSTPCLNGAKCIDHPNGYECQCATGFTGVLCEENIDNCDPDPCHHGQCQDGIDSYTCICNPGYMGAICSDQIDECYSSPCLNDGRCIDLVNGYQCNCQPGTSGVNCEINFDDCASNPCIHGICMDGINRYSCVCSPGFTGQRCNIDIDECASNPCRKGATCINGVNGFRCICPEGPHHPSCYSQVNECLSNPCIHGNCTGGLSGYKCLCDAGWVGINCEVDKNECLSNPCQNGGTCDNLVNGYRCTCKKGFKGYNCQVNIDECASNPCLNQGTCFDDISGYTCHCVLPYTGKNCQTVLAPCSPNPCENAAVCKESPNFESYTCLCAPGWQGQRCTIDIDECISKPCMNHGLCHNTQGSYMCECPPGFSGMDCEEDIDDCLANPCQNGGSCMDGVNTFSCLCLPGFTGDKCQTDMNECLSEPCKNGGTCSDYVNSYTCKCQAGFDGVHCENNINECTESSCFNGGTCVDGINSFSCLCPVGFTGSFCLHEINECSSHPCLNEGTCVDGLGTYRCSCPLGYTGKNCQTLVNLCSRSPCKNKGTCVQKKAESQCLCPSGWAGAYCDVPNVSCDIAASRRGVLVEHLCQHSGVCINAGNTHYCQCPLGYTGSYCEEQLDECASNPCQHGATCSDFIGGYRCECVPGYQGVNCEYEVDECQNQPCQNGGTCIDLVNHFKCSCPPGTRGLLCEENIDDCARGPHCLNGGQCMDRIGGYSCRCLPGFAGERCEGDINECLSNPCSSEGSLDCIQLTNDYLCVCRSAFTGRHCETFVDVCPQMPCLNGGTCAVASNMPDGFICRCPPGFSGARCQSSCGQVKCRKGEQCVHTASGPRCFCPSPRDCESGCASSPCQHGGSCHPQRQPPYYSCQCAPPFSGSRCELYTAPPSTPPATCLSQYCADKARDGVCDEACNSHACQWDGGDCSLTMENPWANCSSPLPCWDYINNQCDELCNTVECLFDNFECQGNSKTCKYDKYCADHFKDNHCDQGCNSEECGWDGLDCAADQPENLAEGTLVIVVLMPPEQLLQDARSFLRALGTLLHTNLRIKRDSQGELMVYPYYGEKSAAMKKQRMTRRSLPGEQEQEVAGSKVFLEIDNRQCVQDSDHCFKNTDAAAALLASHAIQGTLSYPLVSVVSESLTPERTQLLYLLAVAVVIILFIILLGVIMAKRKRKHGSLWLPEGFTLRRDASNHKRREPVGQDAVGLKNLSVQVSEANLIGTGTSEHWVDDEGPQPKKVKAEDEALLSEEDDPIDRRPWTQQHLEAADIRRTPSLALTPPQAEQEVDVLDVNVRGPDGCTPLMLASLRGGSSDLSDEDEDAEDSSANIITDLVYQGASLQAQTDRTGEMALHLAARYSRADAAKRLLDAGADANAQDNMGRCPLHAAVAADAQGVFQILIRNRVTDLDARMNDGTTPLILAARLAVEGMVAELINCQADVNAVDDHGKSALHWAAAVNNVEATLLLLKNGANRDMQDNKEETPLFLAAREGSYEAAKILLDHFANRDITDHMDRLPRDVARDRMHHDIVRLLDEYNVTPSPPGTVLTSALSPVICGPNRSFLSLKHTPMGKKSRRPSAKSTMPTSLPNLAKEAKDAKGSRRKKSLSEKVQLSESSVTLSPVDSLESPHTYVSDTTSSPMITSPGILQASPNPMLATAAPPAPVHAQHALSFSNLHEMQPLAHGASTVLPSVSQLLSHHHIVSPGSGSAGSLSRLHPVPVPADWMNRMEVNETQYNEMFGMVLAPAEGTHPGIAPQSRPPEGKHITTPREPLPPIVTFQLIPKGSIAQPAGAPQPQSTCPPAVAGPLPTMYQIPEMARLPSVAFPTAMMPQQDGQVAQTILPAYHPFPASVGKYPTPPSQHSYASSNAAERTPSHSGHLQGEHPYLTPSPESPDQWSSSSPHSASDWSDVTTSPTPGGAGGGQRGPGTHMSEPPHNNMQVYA

[6] = target: Pro-neuregulin-1, membrane-bound isoform (Homo sapiens) (UniProt Q02297); assay: small molecules binding neuregulin-1 protein – biochemical, small-molecule microarray, fluorescence 635/667, psychiatric disease protein project, primary screen (AID 1075); settings: NRG1 binding, 635 nm fluorescence, higher = more signal;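 note: score combines 667 nm spot fluorescence with signal to noise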
Pro-neuregulin-1, membrane-bound isoform (Homo sapiens), sequence (Q02297 whole entry, looked up, the tested form may be a part, canonical isoform): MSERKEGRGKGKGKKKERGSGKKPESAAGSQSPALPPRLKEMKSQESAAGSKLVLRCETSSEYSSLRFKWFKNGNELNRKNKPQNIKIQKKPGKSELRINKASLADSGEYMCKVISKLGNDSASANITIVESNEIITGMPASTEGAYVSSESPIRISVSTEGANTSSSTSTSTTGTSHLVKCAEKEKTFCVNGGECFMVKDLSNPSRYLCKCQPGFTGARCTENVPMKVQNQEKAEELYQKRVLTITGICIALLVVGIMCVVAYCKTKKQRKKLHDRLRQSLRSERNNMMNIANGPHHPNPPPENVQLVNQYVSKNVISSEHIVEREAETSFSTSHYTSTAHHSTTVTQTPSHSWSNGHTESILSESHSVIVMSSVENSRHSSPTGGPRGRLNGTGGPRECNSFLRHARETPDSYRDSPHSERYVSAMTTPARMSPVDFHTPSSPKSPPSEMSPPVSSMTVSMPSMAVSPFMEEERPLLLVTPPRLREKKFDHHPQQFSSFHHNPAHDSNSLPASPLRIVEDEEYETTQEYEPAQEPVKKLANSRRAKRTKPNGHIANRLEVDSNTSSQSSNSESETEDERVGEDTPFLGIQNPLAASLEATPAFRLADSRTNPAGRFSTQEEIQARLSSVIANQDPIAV

[7] = system: Neuregulin-1 EGF-like domain; assay: small molecules binding NRG1 EGF domain – biochemical, small-molecule microarray, 635 nm fluorescence, primary screen (AID 1081); settings: higher = more signal;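 note: binding of the protein to compounds printed on small-molecule microarray slides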
[8] = FRG1 expression reporter modulators in myotubes – cell-based, C2C12 myotubes, firefly/Renilla luciferase, luminescence, FRG1 inhibition for FSHD, primary screen (AID 1084); settings: FRG1 promoter luciferase, higher = more signal, called active from +8 up or from −8 down
[9] = small molecules captured by biotinylated probe aFST – biochemical, small-molecule microarray, fluorescence 635/667, stem cell growth factor project, primary screen (AID 1086); settings: higher = more signal;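 note: score merges 667 nm fluorescence with signal-to-noise of each printed compound spot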
[10] = binders of probe aHhip on microarray, primary screen, stem cell growth factor project, biochemical, small-molecule microarray, fluorescence 635/667 (AID 1087); settings: higher = more signal;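 note: score merges spot fluorescence at 667nm with spot signal to noise ratio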
[11] = system: PRMT1 (protein arginine N-methyltransferase 1); assay: small molecules binding arginine methyltransferase PRMT1 – biochemical, small-molecule microarray, 635 nm fluorescence, primary screen (AID 1088); settings: higher = more signal;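 note: binding of Prmt1 protein to compounds spotted on small-molecule microarray slides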
[12] = growth effects on S. cerevisiae YJM789 – YJM789 clinical isolate, OD600, 24 h, basal, primary screen (AID 1089); settings: higher = more signal, called active from +8 up or from −8 down;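 note: growth of clinical yeast isolate S. cerevisiae YJM 789 seeded 1000 cells per well; test concentration not given here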
[13] = S. pombe growth modifiers, basal conditions – strain 972, OD600, 24 h, no modulator, primary screen (AID 1090);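 note: basal condition with compound alone and no growth modifier present; test concentration not given here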; settings: S. pombe 972 growth, higher = more signal, called active from +8 up or from −8 down
[14] = budding yeast growth modifiers under rapamycin – strain BY4716, OD600, 96 h, primary screen (AID 1091); note: test concentration not given here; settings: S. cerevisiae BY4716 + rapamycin, higher = more signal, called active from +8 up or from −8 down
[15] = target: Torsin-1A-interacting protein 2 (Homo sapiens) (UniProt Q8NFQ8); assay: small molecules binding lysate-expressed LULL1 – cell lysate, human LULL1 lysate, 635/667 nm fluorescence, primary screen (AID 1092); settings: small-molecule microarray, hLULL1 lysate binding, 635 nm fluorescence; higher = more signal;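 note: probe is lysate of COS7 cells overexpressing human LULL1; score merges per-feature 667 nm fluorescence with signal-to-noise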
Torsin-1A-interacting protein 2 (Homo sapiens), sequence (Q8NFQ8 whole entry, looked up): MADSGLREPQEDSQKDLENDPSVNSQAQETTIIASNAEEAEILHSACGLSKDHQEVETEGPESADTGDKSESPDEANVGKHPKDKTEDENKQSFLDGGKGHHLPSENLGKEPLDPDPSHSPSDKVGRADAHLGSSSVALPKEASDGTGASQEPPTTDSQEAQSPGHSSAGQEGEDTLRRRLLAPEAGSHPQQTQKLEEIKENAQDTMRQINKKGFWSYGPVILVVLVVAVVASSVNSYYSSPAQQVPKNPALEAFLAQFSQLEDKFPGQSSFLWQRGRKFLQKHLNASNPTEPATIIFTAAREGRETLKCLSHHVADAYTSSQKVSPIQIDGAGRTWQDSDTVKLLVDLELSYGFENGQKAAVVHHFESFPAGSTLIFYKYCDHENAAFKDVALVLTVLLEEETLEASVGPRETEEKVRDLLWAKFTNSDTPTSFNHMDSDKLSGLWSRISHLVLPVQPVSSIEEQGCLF

[16] = optical density change of DRC41 E. coli – strain DRC41, OD650, 24 h, E. coli filamentation project, primary screen (AID 1093);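 note: MC1000 strain lacking acrAB efflux and sulA so SOS filamentation is blocked; test concentration not given here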; settings: E. coli DRC41 growth, higher = more signal, called active from +8 up or from −8 down
[17] = probe aLefty2 binding to arrayed compounds – biochemical, biotinylated probe, 635/667 nm fluorescence, primary screen (AID 1094); settings: small-molecule microarray, higher = more signal;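 note: score merges spot fluorescence near 667 nm with spot signal-to-noise ratio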
[18] = system: Noggin (protein binding on small-molecule microarray); assay: small molecules binding Noggin protein – biochemical, 635/667 nm fluorescence, primary screen (AID 1095); settings: 635 nm fluorescence, higher = more signal;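 note: score merges 667 nm feature fluorescence with signal to noise over triplicate slides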
[19] = target: Neurogenic locus notch homolog protein 3 (Homo sapiens) (UniProt Q9UM47); assay: small molecules binding NOTCH3 protein – biochemical, 635/667 nm fluorescence, primary screen (AID 1096); settings: small-molecule microarray, 635 nm fluorescence, higher = more signal
[20] = probe aEGFR binding to arrayed compounds – biochemical, biotinylated probe, 635/667 nm fluorescence, primary screen (AID 1097); settings: small-molecule microarray, higher = more signal;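 note: probe is a biotinylated anti-EGFR antibody binding compounds printed on slides; score combines fluorescence near 667 nm and signal to noise of each spot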

Row | Compound | composite z-score [1] | composite z-score [2] | composite z-score [3] | composite z-score [4] | composite z-score [5] | composite z-score [6] | composite z-score [7] | z-score [8] | composite z-score [9] | composite z-score [10] | composite z-score [11] | z-score [12] | z-score [13] | z-score [14] | composite z-score [15] | z-score [16] | composite z-score [17] | composite z-score [18] | composite z-score [19] | composite z-score [20]
1 | COC(=O)[C@@]1(Cc2ccc(OC)cc2)[C@H]2c3cc(C(=O)N(C)C)n(Cc4c(CO)[nH]cc(C)c4=O)c3C[C@H]2CN1C(=O)c1ccccc1 | 0.466 | 0.249 | -0.015 | -0.112 | 1.56 | 2.09 | 1.37 | 2.07 (inactive) | 1.47 | 1.81 | -0.922 | 0.0886 (inactive) | 0.95 (inactive) | -0.622 (inactive) | 3.22 | -1.28 (inactive) | 0.334 | 0.0072 | 0.0193 | 0.215
2 | C=C(CCCC)/C(=C/C[C@@H](OC(C)=O)c1ccc(OCCO)cc1)c1cc(C(=O)OC)ccc1OC | 0.0062 | 0.982 | -0.076 | -0.314 | -0.332 | 1.37 | 1.21 | 2.07 (inactive) | 0.0501 | -0.119 | 1.55 | -0.201 (inactive) | -0.52 (inactive) | -0.645 (inactive) | 2.27 | 0.0811 (inactive) | 0.0677 | 0.0148 | 0.467 | -0.0828
3 | NCCCCCCNC(=O)[C@@H]1C[C@@H]2C(=O)NCC(=O)N2[C@@H]1c1cccc(OCCO)c1 | 0.403 | 0.641 | 0.047 | 0.847 | 1.2 | 0.982 | 1.22 | 0.726 (inactive) | 0.543 | 0.385 | 1.37 | -0.205 (inactive) | -0.542 (inactive) | -0.138 (inactive) | 2.11 | 1.04 (inactive) | 0.0997 | 1.12 | 0.783 | 0.0988
4 | CCOC(=O)C[C@H]1[C@H](OC(=O)c2cc3ccccc3oc2=O)[C@@H](NC(=O)c2ccc(-c3ccccc3)cc2)c2cc(OCCCO)ccc2N1C(=O)Cc1ccc(OC)cc1 | -0.428 | 0.0922 | -0.0667 | 0.67 | 0.992 | 0.178 | 1.18 | 0.228 (inactive) | 0.494 | -0.132 | 1.2 | -0.792 (inactive) | -0.398 (inactive) | -0.077 (inactive) | 1.93 | -0.423 (inactive) | -0.212 | 0.421 | 1.11 | 0.148
5 | CCOC(=O)C[C@H]1[C@H](OC(=O)Cc2ccc3c(c2)OCO3)[C@@H](NC(=O)CC(C)C)c2cc(OCCCO)ccc2N1C(=O)c1ccc2ccccc2n1 | -0.306 | 1.01 | 0.0435 | 0.43 | 0.834 | 1.01 | 0.518 | -3.21 (inactive) | 0.376 | -0.344 | 0.516 | -0.0651 (inactive) | -0.943 (inactive) | -0.0443 (inactive) | 0.452 | 0.431 (inactive) | -0.145 | 0.988 | 0.647 | -0.178
6 | OCCCc1cc[n+](Cc2cc3c(cc2Br)OCO3)cc1 | 0.622 | -0.226 | -0.116 | -0.782 | -0.914 | 1.23 | 0.583 | 0.584 (inactive) | -0.222 | -0.383 | 0.115 | -0.41 (inactive) | -0.688 (inactive) | -0.213 (inactive) | -0.0854 | 0.0566 (inactive) | 0.193 | -0.617 | -0.785 | -0.12
7 | CCOC(=O)C[C@H]1[C@H](OC(=O)c2ccccc2-c2ccccc2)[C@@H](NC(=O)CC(C)C)c2cc(OCCCO)ccc2N1C(=O)c1ccccc1 | -0.565 | 0.115 | -0.0632 | 0.351 | 0.527 | 0.092 | 0.606 | 0.077 (inactive) | 0.324 | -0.137 | 0.768 | -0.959 (inactive) | -0.613 (inactive) | -1.52 (inactive) | 0.583 | 0.482 (inactive) | -0.0859 | 1.3 | 1.09 | -0.159
8 | CO[C@H]1O[C@H](CO)[C@@H](OC(=O)Nc2ccccc2)[C@@H]2OC(=O)[C@@H](Cc3ccccc3)C/C=C/C[C@H](Cc3ccccc3)C(=O)O[C@@H]12 | -0.263 | 1.24 | -0.0737 | 0.393 | -0.0327 | 0.379 | 0.324 | -0.461 (inactive) | 0.241 | 0.176 | 1.2 | 0.552 (inactive) | -0.0693 (inactive) | 1.04 (inactive) | 1.41 | 0.386 (inactive) | 0.142 | -0.0235 | -0.151 | -0.0697
